The source of these data is PubChem BioAssay (NCI).

Test [1] in a line: NCI Yeast Anticancer Drug Screen. Data for the rad50 strain (AID 155).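 Also: 0% = growth of vehicle-only cultures of the same strain.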 The conditions noted are these: S. cerevisiae rad50 strain growth inhibition; at 50.0 µM; hits give high values. The method in brief: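 Readout: growth inhibition relative to vehicle-treated cultures. Compound exposure was carried out in a genetically defined yeast strain deficient in DNA damage repair.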
Test [2] in a line: NCI Yeast Anticancer Drug Screen. Data for the mec2-1 strain (AID 157). To be noted: S. cerevisiae mec2-1 strain, at 50.0 µM, hits give high values. The method in brief:
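Compounds were applied to mec2-1 yeast cells. Their growth was then compared with that of vehicle-treated cultures to give growth inhibition.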

A short description of test [3]: NCI Yeast Anticancer Drug Screen. Data for the sgs1 mgt1 strain (AID 161).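 Also: 0% = growth of cultures given vehicle only.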 To be noted: S. cerevisiae sgs1 mgt1 strain, at 50.0 µM, hits give high values. The essentials:
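Growth of a repair-deficient yeast mutant was monitored after compound treatment and expressed as inhibition relative to vehicle-treated cultures.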

Test [4] is described as follows: NCI Yeast Anticancer Drug Screen. Data for the cln2 rad14 strain (AID 165).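 Also: 0% = growth equal to vehicle treated cultures.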 To be noted: S. cerevisiae cln2 rad14 strain, at 50.0 µM, hits give high values. The method in brief:
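Strain: cln2 rad14 yeast, altered in cell cycle control and DNA damage repair. Read-out: growth inhibition vs vehicle.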

A short description of test [5]: NCI Yeast Anticancer Drug Screen. Data for the bub3 strain (AID 167). The conditions noted are these: S. cerevisiae bub3 mutant strain, at 50.0 µM, hits give high values. The method in brief:
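Readout: yeast growth inhibition, expressed relative to vehicle-only wells. The test organism is a mutant strain from a panel with lesions in DNA repair or checkpoint genes.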

Test [6] is described as follows: NCI Yeast Anticancer Drug Screen. Data for the mlh1 rad18 strain (AID 175). To be noted: S. cerevisiae mlh1 rad18 strain growth inhibition; at 50.0 µM; hits give high values. The method in brief: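 A repair-deficient yeast strain is exposed to test compound, and growth is scored relative to vehicle-treated controls.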

Compounds without any hit were thinned out: in the full panel of roughly 79,000, 15% have a hit. Unmarked numbers belong to inactive results. Active and inactive are the calls of the source. Rule as the data show it: active = growth inhibition above about 70%; inactive = the rest.

With `COC(=O)/C=C/c1ccc2c(c1)CCC2`, the growth inhibition in test [1] was -35.5%; in test [2], -30.9%; in test [3] it was -13.8%; in test [4], 14.6%; in test [5], 31.7%; in test [6], -1.35%.

Take `CC(=O)c1cc(C)ccc1Br`: the growth inhibition in test [1] is 7.2%; in test [2] it was 6.65%; in test [3] it was -16.3%; in test [4] it was 0.5%; in test [5] it was -7.85%; in test [6], 7.35%.

Consider `CCC1NC(N=Nc2ccc([N+](=O)[O-])cc2)(P(=O)(OC(C)C)OC(C)C)OC1=O` (stereo not drawn), for which the growth inhibition in test [1] is 44.5%; in test [2], -43.5%; in test [3] it was 16.1%; in test [4], -15.8%; in test [5], 17.5%; in test [6], 10.8%.

Consider `CC(=O)c1c(C)[nH]c(-c2ccccc2)c1NS(=O)(=O)c1ccc(N)cc1`, for which the growth inhibition is -0.2% in test [1]; -3.45% in test [2]; 25.4% in test [3]; -13% in test [4]; 4% in test [5]; 8.95% in test [6].

`C[Si](C)(C)CCCO`: the growth inhibition is 0.25% in test [1]; 17.8% in test [2]; 3.3% in test [3]; 6.9% in test [4]; 9.25% in test [5]; 10% in test [6].

Take `O=C1C2CCC(C2)C12CC1(c3ccccc3)C(=O)c3ccccc3N1O2` (stereo not drawn): the growth inhibition in test [1] is -9%; in test [2], -31.6%; in test [3] it was -25.1%; in test [4] it was 8.85%; in test [5] it was 0.25%; in test [6], -27.4%.

For the compound `Cc1ccccc1NC(=O)CS`, the growth inhibition in test [1] is 17.6%; in test [2] it was 31.9%; in test [3], 31.2%; in test [4], -21%; in test [5] it was 29.2%; in test [6] it was 33.2%.

For `Cc1cccc(N=C/C=C/c2ccccc2)c1C`, the growth inhibition in test [1] is 0.85%; in test [2], -6.4%; in test [3], -20.7%; in test [4], -50.6%; in test [5], -4.7%; in test [6], -5.85%.

Take `O=C(O)Cc1ccc([N+](=O)[O-])cc1`: the growth inhibition was 21.1% in test [1]; -11.3% in test [2]; 36.1% in test [3]; 15.2% in test [4]; 12.8% in test [5]; 4.75% in test [6].

With `CC(=O)OCC1OC(Nc2[nH]c(=O)n(C)c(=O)c2C=O)C(OC(C)=O)C(OC(C)=O)C1OC(C)=O` (stereo not drawn), the growth inhibition was 2.5% in test [1]; 9.4% in test [2]; 6.7% in test [3]; 9.15% in test [4]; -0.4% in test [5]; 3.95% in test [6].

For the compound `COC(=O)/C=C1/OC(c2ccc(C)cc2C)=CC1=O`, the growth inhibition in test [1] was 47.8%; in test [2] it was 50.7%; in test [3], 42.5%; in test [4], 0.8%; in test [5], 26.6%; in test [6], 57.1%.

Consider `O=C1C(O)CCN1C1CCCCC1` (stereo not drawn), for which the growth inhibition in test [1] was 10.7%; in test [2], -6.95%; in test [3], -0.3%; in test [4], -2.85%; in test [5], 4.55%; in test [6], 0.2%.

Take `CCC(COC(=O)CC[C@@H](NC(=O)C(C)NC(=O)C(C)OC1C(O)C(CO)OC(OCc2ccccc2)C1NC(C)=O)C(N)=O)NC1c2ccccc2Nc2cccc([N+](=O)[O-])c21` (stereo partly drawn): the growth inhibition in test [1] is 5.65%; in test [2], -9.7%; in test [3], -13.8%; in test [4], 6.4%; in test [5] it was -17.9%; in test [6], -10.7%.

Consider `CC(NC1=CC(=O)c2cccnc2C1=O)C(O)c1ccccc1` (stereo not drawn), for which the growth inhibition in test [1] was 82.8% (active); in test [2] it was 80.8% (active); in test [3], 72.1% (active); in test [4], 27.5%; in test [5], 64.2%; in test [6] it was 71.3% (active).

As to `CCOC(=O)C(=O)Cc1ccccc1[N+](=O)[O-]`, the growth inhibition in test [1] was 26.1%; in test [2] it was 0.1%; in test [3] it was 7.75%; in test [4], -3.95%; in test [5], -3.8%; in test [6], 38%.

Consider `CC1(C)C2CCC(CN)C1C2` (stereo not drawn), for which the growth inhibition in test [1] is -11.4%; in test [2], -44.6%; in test [3], -1.7%; in test [4], 13.3%; in test [5], -20.1%; in test [6] it was -15.6%.

`OC1(CCC2OCCO2)c2ccccc2-c2ccccc21`: the growth inhibition in test [1] is -3.9%; in test [2], 7.05%; in test [3], 7.85%; in test [4], 25.4%; in test [5], 15.8%; in test [6], 2.85%.

`CC(C)(C)c1ccc(O)c(Cl)c1`: the growth inhibition in test [1] is -15.8%; in test [2], -7.65%; in test [3], -5.9%; in test [4] it was -7.85%; in test [5] it was -11.1%; in test [6], 10.2%.

On to `C=C(CO)CC(CC(=C)CCS(=O)(=O)c1ccccc1)S(=O)(=O)c1ccccc1` (stereo not drawn), for which the growth inhibition in test [1] was 8.55%; in test [2], 1.75%; in test [3] it was -0.9%; in test [4], 8.85%; in test [5], 7.35%; in test [6], -5.75%.

Turning to `N/C(CCOCC/C(N)=N\O)=N/O`, the growth inhibition in test [1] was 16.8%; in test [2] it was 25.4%; in test [3], -22.4%; in test [4], -1.85%; in test [5], -2.3%; in test [6], 6.5%.

With `c1ccc(C2(c3ccccc3)Oc3ccccc3O2)cc1`, the growth inhibition was -10.1% in test [1]; 3.65% in test [2]; -6.45% in test [3]; -37.5% in test [4]; -6.4% in test [5]; 7.3% in test [6].

Regarding `CCSc1n[nH]c(=O)nc1NN`, the growth inhibition in test [1] is -0.35%; in test [2] it was -3.85%; in test [3] it was -28.4%; in test [4], -60%; in test [5], -19.2%; in test [6], -2.75%.

As for `Cc1nc2ccccc2c(=O)n1/N=C\c1ccc2c(c1)CCC2`, the growth inhibition is -1.7% in test [1]; -5.5% in test [2]; 15.8% in test [3]; 18.2% in test [4]; 23% in test [5]; 29.1% in test [6].

Turning to `CC1(C)C2CCC3CC(CCC#N)CCC3C21C#N` (stereo not drawn), the growth inhibition in test [1] was -32.2%; in test [2], -11.2%; in test [3], -8.8%; in test [4], -34.5%; in test [5], -37.8%; in test [6], -23.1%.

Regarding `NC(=O)c1csc(Nc2csc(N)n2)n1`, the growth inhibition in test [1] was -6.05%; in test [2], -15.5%; in test [3], -6.35%; in test [4], -13.6%; in test [5], 18.8%; in test [6], -26.6%.

With `CC(C(=O)c1ccc(Cl)cc1)C1=NC2NN(c3ccccc3)C(=O)C2=C1C(C)C(=O)c1ccc(Cl)cc1` (stereo not drawn), the growth inhibition in test [1] is 10.5%; in test [2], -12.3%; in test [3], 6%; in test [4], -0.3%; in test [5], 1.8%; in test [6], 3.25%.

On to `O=C(CN1C(=O)NC(c2ccccc2)(c2ccccc2)C1=O)NCCN1CCOCC1`, for which the growth inhibition in test [1] is -1.65%; in test [2], 3.9%; in test [3], -5.95%; in test [4], -1.6%; in test [5], -0.1%; in test [6] it was 26.1%.

Turning to `C\C(=C/C(=N/N=C\c1ccccc1O)c1ccccc1)c1ccccc1`, the growth inhibition in test [1] is 13.8%; in test [2], 10.9%; in test [3] it was -4.45%; in test [4] it was -3.5%; in test [5], 5.6%; in test [6], 5.15%.

Turning to `Cc1cnc2cc(Cl)ccc2c1NCCN(CC(C)C)CC(C)C`, the growth inhibition in test [1] is -11%; in test [2], 0.7%; in test [3] it was -10.6%; in test [4], -22.5%; in test [5] it was 0.05%; in test [6], -30.8%.

For `COCOC(C)=O`, the growth inhibition in test [1] was -9.1%; in test [2] it was -6.4%; in test [3], 3.7%; in test [4], 0.5%; in test [5], -12.4%; in test [6] it was 1.4%.

Turning to `N/N=C(\NN)c1ccccc1`, the growth inhibition in test [1] is 11.7%; in test [2], 12.2%; in test [3], -4.2%; in test [4], -47.5%; in test [5] it was 0.75%; in test [6], 11.7%.

In the case of `NC(=O)CCC(N)=O`, the growth inhibition is 22.6% in test [1]; 5.75% in test [2]; 5.25% in test [3]; -5.4% in test [4]; 17.1% in test [5]; 1.45% in test [6].

As for `Nc1ncnc2c1ncn2C[c-]1[c-][c-][c-][c-]1.[Fe].[c-]1[c-][c-][cH-][c-]1`, the growth inhibition in test [1] is -4.95%; in test [2] it was -23.8%; in test [3] it was -11.9%; in test [4], -40.7%; in test [5], -15.7%; in test [6], -8.8%.

Consider `COc1cccc(C(=O)c2ccncc2)c1OC`, for which the growth inhibition in test [1] is -10.2%; in test [2], -4.65%; in test [3], -5.6%; in test [4], 4.4%; in test [5], 1.1%; in test [6], -4.85%.

`c1ccc2c(c1)C1C3c4ccccc4C1C1C2C31`: the growth inhibition in test [1] is 5.1%; in test [2], 12.1%; in test [3] it was -0.1%; in test [4], 2.6%; in test [5], 3.5%; in test [6], -2.8%.

Consider `CN(CCc1ccccn1)C(=S)N/N=C/c1ccccn1`, for which the growth inhibition in test [1] is 77% (active); in test [2], 83.8% (active); in test [3] it was 91% (active); in test [4] it was 89.7% (active); in test [5], 89.8% (active); in test [6], 91% (active).

`Nc1ccc2c(c1)CC1CC(=O)NN=C21` (stereo not drawn): the growth inhibition in test [1] was 29.5%; in test [2] it was 9.95%; in test [3], 9.4%; in test [4] it was 3.35%; in test [5], -3.15%; in test [6], -22.2%.

As to `CCOc1ccc(/C=C(\NC(=O)c2ccccc2)C(=O)Nc2ccccc2)cc1OC`, the growth inhibition was 4.8% in test [1]; -12.6% in test [2]; -4.45% in test [3]; -25.6% in test [4]; -0.15% in test [5]; 2.1% in test [6].
